Hits are enriched below; roughly 3.8% of the tested compounds scored in any of these assays.
M18AAP inhibitor = PfM18AAP enzyme inhibition; recombinant PfM18AAP, H-Glu-NHMec fluorogenic cleavage; inhibition, % at 7.35 µM; hit rate 1.2% among 290,000;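 active = inhibition above the campaign mean inhibition over all tested compounds plus 3 SD, cut at about 28% in these data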
PAFAH1B2 inh = PAFAH1B2 (human) inhibition | P68402 | recombinant PAFAH1B2, FP-rhodamine activity probe, fluorescence polarization | inhibition, % at 3.39 µM | hit rate 1.2% among 340,000 | AID 492953;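 active = inhibition above the mean of all tested compounds plus 3 SD, cut at about 24% in these data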
Target sequence (P68402 whole entry, looked up): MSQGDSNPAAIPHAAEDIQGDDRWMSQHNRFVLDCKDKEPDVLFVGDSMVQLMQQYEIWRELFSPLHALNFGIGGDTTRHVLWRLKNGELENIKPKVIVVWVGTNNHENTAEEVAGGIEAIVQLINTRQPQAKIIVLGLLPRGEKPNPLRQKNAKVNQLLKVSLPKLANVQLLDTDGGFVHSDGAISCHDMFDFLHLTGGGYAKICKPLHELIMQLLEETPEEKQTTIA
DSG3 Ab inh = blocks pemphigus antibody binding to human desmoglein-3; AID 588358; binding (percent of control), % at 10 µM; DSG3-coupled beads, scFv-anti-DSG3-GFP binding, flow cytometry; active compounds read low; hit rate 0.48% among 310,000;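 active = binding more than 3 SD below its plate's average and above zero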;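 note: hits lower antibody fragment binding to DSG3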
PAFAH2 inh = inhibitors of human PAFAH2; Q99487; recombinant PAFAH2, FP-rhodamine activity probe, fluorescence polarization; inhibition, % at 3.39 µM; hit rate 0.99% among 340,000; AID 492956;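 active = inhibition above the mean over all tested compounds plus 3 SD, cut at about 30% in these data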;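 note: inhibitors block probe labeling of enzyme so polarization drops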
PAFAH1B3 inh = inhibitors of human PAFAH1B3 | Q15102 | inhibition, % at 3.39 µM | recombinant PAFAH1B3, FP-rhodamine probe, fluorescence polarization | hit rate 0.28% among 340,000;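 active = inhibition above the screen-wide average of all tested compounds plus 3 SD, cut at about 25% in these data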
pPAFAH FP inh = pPAFAH (human) enzyme inhibition | Q13093 | hit rate 1.5% among 330,000 | recombinant pPAFAH, FP-rhodamine probe fluorescence polarization | inhibition, % at 3.39 µM | AID 463082;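 active = inhibition above the mean inhibition across the screen plus 3 SD, cut at about 25% in these data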;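 note: inhibitors block binding of the rhodamine activity-based probe so polarization drops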
Target sequence (Q13093 whole entry, looked up): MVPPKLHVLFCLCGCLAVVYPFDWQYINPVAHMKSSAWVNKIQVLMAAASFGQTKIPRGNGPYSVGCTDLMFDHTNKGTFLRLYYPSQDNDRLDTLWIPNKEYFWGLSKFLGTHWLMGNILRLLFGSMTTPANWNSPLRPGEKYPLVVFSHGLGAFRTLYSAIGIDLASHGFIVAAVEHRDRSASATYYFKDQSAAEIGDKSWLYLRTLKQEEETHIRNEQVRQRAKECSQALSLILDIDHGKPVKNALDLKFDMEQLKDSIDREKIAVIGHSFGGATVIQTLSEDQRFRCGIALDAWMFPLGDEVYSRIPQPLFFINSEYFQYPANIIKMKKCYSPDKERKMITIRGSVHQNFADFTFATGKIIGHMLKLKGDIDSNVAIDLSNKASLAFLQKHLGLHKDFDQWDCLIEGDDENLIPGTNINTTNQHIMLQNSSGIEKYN
Each line names hits and unclear results; the compound was inactive in the other large screens.

COC(Cn1c(-c2cccc(S(=O)(=O)N(C)C)c2)n[nH]c1=S)OC	M18AAP inhibitor 31
O=C(CSc1ccccc1)OCC(=O)N1CCN(C(=O)c2ccco2)CC1	pPAFAH FP inh 25.5 (no result: M18AAP inhibitor)
O=C(O)CCCN1C(=O)/C(=C\c2ccco2)SC1=S	none (no result: pPAFAH FP inh)
CC(=O)N1c2ccc(S(=O)(=O)NCCC(=O)Nc3ncccc3C)cc2CC1C (centres undefined)	none
COc1ccc(CNC(=O)C(=O)NCC2OCCCN2S(=O)(=O)c2cccs2)cc1 (centres undefined)	PAFAH1B2 inh 27
O=C1C=C(/C=C/c2ccccc2)C[C@@H](c2ccc3c(c2)OCO3)C1	none (no result: M18AAP inhibitor)
Cc1cc(C)cc(CC2CC(=O)N(c3cc(C)ccc3C)C2=O)c1 (centres undefined)	none (no result: pPAFAH FP inh)
COc1ccc(C(=O)N2CCNC(=O)C2)cc1S(=O)(=O)Nc1ccc(Br)cc1	pPAFAH FP inh 34 (no result: M18AAP inhibitor)
O=C(COC(=O)c1ccc(Cl)c(S(=O)(=O)N2CCCCC2)c1)NCCc1ccccc1	none (no result: M18AAP inhibitor, pPAFAH FP inh)
Cc1ccc(SCC(=O)OCC(=O)N2CCN(C(=O)c3ccco3)CC2)c(C)c1	pPAFAH FP inh 33.6 (no result: M18AAP inhibitor)
CC(=O)C1=C(O)C(=O)OC1c1ccc(C)cc1 (centres undefined)	none
CS(=O)(=O)N(CC(=O)N1CCN(c2ccccc2)CC1)Cc1ccc(Cl)cc1	PAFAH1B2 inh 24.8
CC(=O)c1c2c3c(cccc3n(C)c1=O)C(=O)c1ccccc1-2	none (no result: PAFAH1B2 inh, DSG3 Ab inh, PAFAH2 inh, PAFAH1B3 inh)
COc1ccc(-n2c(SC3CCOC3=O)nc3ccccc32)cc1 (centres undefined)	pPAFAH FP inh 30.9 (no result: DSG3 Ab inh)
COCCn1c(N/N=C(C)/C=C/c2ccccc2)nc2c1c(=O)[nH]c(=O)n2C	none (no result: PAFAH1B2 inh, DSG3 Ab inh, PAFAH2 inh, PAFAH1B3 inh)
CC(=O)Nc1ccc(S(=O)(=O)NCc2ccc3c(c2)cc(C)n3C)cc1	DSG3 Ab inh 79.6
COc1ccc(S(=O)(=O)NCCOc2ccc(Cl)cc2)cc1	none (no result: M18AAP inhibitor)
O=C(O)c1ccc(N2N=C(c3ccccc3)CC2c2ccccc2)cc1 (centres undefined)	pPAFAH FP inh 32.1
CC(C)(C)NC(=O)COc1ccc(CNc2ncn[nH]2)cc1	none
O=C(NCc1cccnc1)c1ccc2c(c1)N(Cc1ccccc1)CCS2	M18AAP inhibitor 30
CCN(CC)C(=O)[C@H]1C[C@H](CC(=O)NCc2ccc(OC)c(OC)c2)C(=O)N2CCc3c([nH]c4cc(CCC(=O)N(C)C)ccc34)[C@]12C	none (no result: M18AAP inhibitor)
CN(C)S(=O)(=O)c1cccc(NC(=O)c2ccc3nccnc3c2)c1	none
CCOc1cc(C(c2c(C)[nH][nH]c2=O)c2c(C)[nH][nH]c2=O)ccc1OS(=O)(=O)c1ccccc1	none
Cc1ccc(S(=O)(=O)N(C)C)cc1NC(=O)COC(=O)C1CCCC1	none (no result: M18AAP inhibitor)
Nc1nc(C2CCCCC2)cs1	PAFAH1B2 inh 57.6
Cn1c(N)c(C(=O)CSc2nc(C3CC3)n(-c3ccccc3)n2)c(=O)[nH]c1=O	pPAFAH FP inh 32 (no result: M18AAP inhibitor)
O=C(NCCc1nc2ccccc2[nH]1)C1CCC(=O)N(CCc2cccc(F)c2)C1 (centres undefined)	none
O=S1(=O)CCOC[C@H](CC2CCCCC2)N1Cc1ccc(Cl)cc1	PAFAH1B2 inh 29.3
Cc1ccc(S(=O)(=O)NCC(=O)OCCOc2ccc(Br)cc2)cc1	PAFAH1B2 inh 30 (no result: M18AAP inhibitor, DSG3 Ab inh)
CC1(OC(=O)C2CCCC2)C(=O)C=C2C=C(C3CC3)OC=C2C1=O (centres undefined)	pPAFAH FP inh 25.9 (no result: M18AAP inhibitor, PAFAH1B2 inh, DSG3 Ab inh, PAFAH2 inh, PAFAH1B3 inh)
Cc1ccc(-c2csc3ncnc(Nc4ccc(N5CCOCC5)cc4)c23)cc1	pPAFAH FP inh 30
Cc1cc(S(=O)(=O)N2CCOCC2)ccc1OCC(=O)Nc1ccccc1F	none
CC(C)[C@H](NS(=O)(=O)c1ccccc1)C(=O)Nc1ccccc1N1CCOCC1	none (no result: M18AAP inhibitor)
Nc1ccc2nc(-c3ccccc3)c(-c3ccccc3)nc2c1	pPAFAH FP inh 27
COc1cccc(-c2nc(CS(=O)CC(=O)NC3CCCCC3)c(C)o2)c1 (centres undefined)	DSG3 Ab inh 55
O=C(c1cccnc1)n1nc(NCc2ccccc2)nc1NCc1ccccc1	M18AAP inhibitor 28
CCOC(=O)Cc1ccc(NCc2ccc(Cl)cc2)cc1	PAFAH1B2 inh 24 (no result: DSG3 Ab inh)
Cc1cccc(C(=O)OCC(=O)NCCCc2ccccc2)c1O	none
COc1ccc(NS(=O)(=O)c2cccc(C(=O)OCC(=O)c3c(N)n(C)c(=O)n(C)c3=O)c2)cc1	DSG3 Ab inh inconclusive, pPAFAH FP inh 29 (no result: M18AAP inhibitor)
Cc1nc(SCc2ccc(O)c([N+](=O)[O-])c2)n[nH]1	none
COc1cccc(-c2nc(CN3CCN(C(=O)c4ccco4)CC3)c(C)o2)c1OC	none (no result: M18AAP inhibitor, PAFAH1B2 inh, PAFAH2 inh, PAFAH1B3 inh, pPAFAH FP inh)
Cc1ccccc1N1CCN(C2CCCN(C(=O)CSc3ccccn3)C2)CC1 (centres undefined)	none (no result: M18AAP inhibitor, PAFAH1B2 inh, PAFAH2 inh, PAFAH1B3 inh, pPAFAH FP inh)
COc1cccc(C(C(=O)NC2CCCC2)N(C(=O)c2ccco2)c2ccc(NC(C)=O)cc2)c1OC (centres undefined)	none
COc1cc(C=C2CN(C)C(=O)C2=O)ccc1O	none (no result: M18AAP inhibitor, PAFAH1B2 inh, PAFAH2 inh, PAFAH1B3 inh, pPAFAH FP inh)
COc1cc2ccccc2cc1C(=O)Nc1ccc(Br)cn1	DSG3 Ab inh 88.8 (no result: pPAFAH FP inh)
Cc1cccc(NS(=O)(=O)c2cccc(C(=O)N3CCN(S(=O)(=O)c4ccccc4)CC3)c2)c1	PAFAH1B2 inh 29 (no result: M18AAP inhibitor)
Cc1ccccc1NS(=O)(=O)c1ccc(NC(=O)CSCc2ccc(Br)cc2)cc1	pPAFAH FP inh 26
COc1ccc(CCN2CC(C(=O)NCCc3ccc(C)cc3)CC2=O)cc1OC (centres undefined)	pPAFAH FP inh 29.4
O=C(CCCN1C(=O)/C(=C\c2ccco2)SC1=S)Nc1ccc2ccccc2c1	pPAFAH FP inh 28.4 (no result: DSG3 Ab inh)
COc1ccc(NS(=O)(=O)c2cccc(C(=O)NNC(=O)CNC(=O)c3cccc(C)c3)c2)cc1	pPAFAH FP inh 34
CC(=O)NCC(=O)N(c1ccccc1)C1(C(=O)NC2CCCCC2)CCCCC1	PAFAH1B2 inh 28
COC(=O)c1ccccc1S(=O)(=O)NNC(=O)c1ccccc1-n1cccc1	none
O=C(Nc1ccc(O)cc1C(=O)O)c1ccc2c(c1)C(=O)N(Cc1ccco1)C2=O	none
COc1cccc(/C=C/C(=O)OCC(=O)NCc2ccco2)c1	none
Cc1c(O)nc(SCC(=O)Nc2nccs2)n(-c2ccccc2F)c1=O	none (no result: pPAFAH FP inh)
O=C(/C=C/c1ccccc1Cl)c1cccnc1	M18AAP inhibitor 28.4
COc1cccc(NC(=O)Nc2cccnc2)c1	none
Cc1cc(NS(=O)(=O)c2ccc(NC(=O)CCSc3ccc(F)cc3)cc2)nc(C)n1	none
CCC(C)c1c(N)n(S(=O)(=O)c2ccc(C)cc2)oc1=O (centres undefined)	PAFAH1B2 inh 41.8 (no result: M18AAP inhibitor, pPAFAH FP inh)
COc1ccc(S(=O)(=O)Nc2ccc(-n3cccc3)cc2)cc1	pPAFAH FP inh 28
CCOC(=O)C1=C(C)NC(=O)NC1c1cc(Br)c(O)c(OC)c1 (centres undefined)	DSG3 Ab inh 75.5
O=C(NCc1n[nH]c(=S)n1-c1ccc(Br)cc1)c1ccc(S(=O)(=O)N2CCCCC2)cc1	PAFAH1B2 inh 30
COc1ccc(C)cc1S(=O)(=O)N1CCN(C(=O)c2ncoc2-c2cccc(F)c2)CC1	none

Compound activity (PubChem BioAssay)
